Screens: PubChem BioAssay, National Center for Advancing Translational Sciences (NCATS)
JMJD2A Tudor inh: blocks the human JMJD2A Tudor domain; 390,000 tested, 4.4% active; O75164; Potency, µM (doses to about 114 µM), for inactives: at the top dose activity change, negative = inhibition, usual class: inhibitors; AID 504339; AlphaScreen JMJD2A-Tudor / H3K4me3 peptide binding; note: % is set by controls: 0 for no effect and ±100 for the full control effect; nearly all actives have a fitted effect of over 50% in size
G9a block: G9a (human) methyltransferase inhibition. Potency, µM (highest dose often 102 µM), inactives show top-dose activity, negative = inhibition, usual class: inhibitors. 350,000 tested, 8.8% active. G9a H3K9 monomethylation, AlphaScreen, 2 h. Q96KQ7. AID 504332; note: % is set by controls: 0 for no effect and ±100 for the full control effect; nearly all actives have a fitted effect of over 75% in size
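Methyltransferase reactions run at room temperature for 2 h (20 nM enzyme, 500 nM biotin-H3K9 peptide, 20 uM SAM) after a 15 min compound preincubation; product detected by AlphaScreen beads and anti-H3K9me1 antibody.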
Sfp inh: blocks B. subtilis Sfp PPTase activity; Biochemical Sfp PPTase activity, qHTS; Potency, µM, for inactives: largest response in the series, negative = inhibition, actives largely listed as inhibitors; 310,000 tested, 3.5% active; AID 1490;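 note: the enzyme is Sfp with the accession as filed and its product quenches rhodamine fluorescence; 0% = enzyme reaction without inhibitor and -100% = no enzyme wells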
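Fluorescence-quenching assay: 15 nM Sfp-PPTase preincubated 15 min at room temperature with compound, then 5 uM rhodamine-CoA and 12.5 uM BHQ-2-labelled YbbR peptide added. Fluorescence (ex 525/em 598 nm) read at start and after 30 min; difference gives rate.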
HP1b chromo inh: blocks HP1-beta chromodomain binding to methylated histone tails. P83916. AID 540317. 390,000 tested, 0.56% active. Potency, µM (doses to about 114 µM), without a hit: at the highest dose activity change, negative = inhibition, hits mostly inhibitors. AlphaScreen HP1-beta / biotin-H3K9me3 peptide binding; note: nearly all actives have a fitted effect of over 70% in size
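AlphaScreen: HP1-beta (50 nM) preformed 30 min with biotin-H3(1-18)K9me3 peptide (50 nM) in PBS pH 7.4, 0.01% Tween-20. Compound added for 30 min at RT, then streptavidin donor/nickel chelate acceptor beads (10 ug/mL) for 30 min.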
L3MBTL1 inh: L3MBTL1 (human) inhibition | Q9Y468 | AlphaScreen L3MBTL1–H3K9me1 peptide binding | Potency, µM (titrated, usually from 57.1 µM), for inactives: top-dose activity, negative = inhibition, actives largely listed as inhibitors | 230,000 tested, 0.66% active; note: % is set by controls: 0 for no effect and ±100 for the full control effect; nearly all actives have a fitted effect of over 60% in size
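Displacement of a biotinylated histone H3(1-15) peptide monomethylated at Lys9 (75 nM) from L3MBTL1 (50 nM) was measured by AlphaScreen after a 30 min room-temperature compound incubation; cefsulodin titration served as intraplate control.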
BAZ2B inh: BAZ2B (human) inhibition | AlphaScreen BAZ2B-H3K14Ac peptide displacement | Potency, µM (highest dose often 114 µM), for the others: at the top dose activity change, negative = inhibition, actives largely listed as inhibitors | 360,000 tested, 4.4% active | AID 504333; note: % is set by controls: 0 for no effect and ±100 for the full control effect; nearly all actives have a fitted effect of over 60% in size
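BAZ2B 50 nM plus b-H3(5-23)K14Ac 50 nM, PBS pH 7.4/0.01% Tween-20, 30 min RT; compound added (max 110 uM), 30 min RT; streptavidin donor/Ni-chelate acceptor beads 10 ug/mL final, 20 min dark; AlphaScreen read.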
An asterisk follows results filed as active; ? = inconclusive; nt = not tested or not shown; [ ] = another dose, or the depositor's remark. Most compounds without a hit are left out; they make up all but 12% or so of the library. Calls come from the whole dose curve; as a rule, active = well fitted curve in the direction sought with a large enough effect; inconclusive = small, poorly fitted or top-dose-only effect, or another doubt; inactive = no such curve, though single readings can be large; an effect the other way counts as inactive or inconclusive. Potency is the fitted concentration of half-maximal effect.

SMILES | JMJD2A Tudor inh | G9a block | Sfp inh | HP1b chromo inh | L3MBTL1 inh | BAZ2B inh
Cc1c(C(=O)N(Cc2ccc(Cl)cc2)CC2CCCO2)oc2ccc(F)cc12 (configuration not stated) | 63% | 78%[59 µM] | nt | 114% | nt | 47%
COc1ccccc1CNS(=O)(=O)c1ccc(-n2cnnn2)c(OC)c1 | -10% | 28µM* | -9% | -17% | nt | -18%
O=C(Cn1ncc2ccc(Cl)cc21)NCc1ccc(F)cc1 | -22% | -34%[59 µM] | nt | 56% | nt | -3%
O=C(/C=C/c1cccs1)N1CCN(c2ccc(F)cc2)CC1 | -8% | -3% | 7% | 23% | -4% | -5%
CCc1ccc(S(=O)(=O)ON2C(=O)c3ccccc3C2=O)cc1 | 50µM* | ? | 18µM* | 35µM* | 1%[11.4 µM] | ?
COc1ccc(-c2c(C)nn3c(C(F)(F)F)cc(C)nc23)cc1OC | ? | -33%[59 µM] | nt | 7% | nt | -32%
COc1cccc(NC(=O)CSc2nnc(-c3ccco3)c(-c3ccco3)n2)c1 | 45µM* | 2.8µM* | 10µM* | ? | nt | 50µM*
Clc1ccc(-c2nnc(-c3ccccc3Cl)o2)cc1 | 91% | 185% | 71µM* | 115% | 18% | 134%
COc1ccc(N=C2C(=O)Nc3ccc(C)c(Br)c32)cc1 | ? | 11µM* | 23% | ? | -11% | 6.3µM*
C[C@H](N)C(=O)N[C@@H](C)P(=O)(O)O | nt | 12%[12.7 µM] | 6% | nt | nt | nt
Cc1ccc(C2=NCCn3c2c2ccc([N+](=O)[O-])cc2[n+]3[O-])cc1 | ? | 14%[2.33 µM] | nt | 5% | -9% | ?
COc1cccc(CN2CCNC(=O)C2CC(=O)NCCn2ccc3ccccc32)c1OC (configuration not stated) | ? | 40µM* | 1% | 12% | -17% | ?
Cc1cc(=O)[nH]c2nnc(SCCC(C)C)n12 | 0% | 10%[59 µM] | nt | 31% | nt | 0%
O=C(CSc1nc2c(cnn2-c2ccc(F)cc2)c(=O)[nH]1)N1N=C(c2cccs2)CC1c1ccc(F)cc1 (configuration not stated) | nt | 32µM* | 10% | nt | 4% | 1.3µM*
COc1cccc(C(CNc2ccc(S(=O)(=O)N3CCN(C)CC3)cc2[N+](=O)[O-])N(C)C)c1 (configuration not stated) | ? | 50µM* | nt | -22% | -9% | ?
CCc1ccccc1NC(=O)CSc1ncc(S(=O)(=O)c2ccccc2)c(=O)[nH]1 | -4% | -1%[59 µM] | nt | 26% | nt | 0%
COc1ccccc1N1CCN(CCCn2c(=S)[nH]c3ccccc3c2=O)CC1 | -36% | -10% | 9% | 26% | nt | ?
Cc1c(C(=O)NN2CCOCC2)nn(-c2ccc(Cl)cc2Cl)c1-c1ccc(I)cc1 | nt | nt | -11% | nt | nt | nt
CC(=O)NC(=O)NC1OC(=O)C(Cl)=C1Cl (configuration not stated) | 2%[57.1 µM] | 40µM* | -20% | 36% | 2% | 3%
Fc1ccc(NC(=S)NCc2cccnc2)cc1 | -8% | 10% | -3% | 39% | 4% | -21%
Cc1cc(F)ccc1NC(=O)CCS(=O)(=O)c1ccc2c(c1)NC(=O)CO2 | 5% | -2%[59 µM] | nt | 39% | nt | 1%
O=S(=O)(Nc1nc2ccccc2nc1N1CCN(CCO)CC1)c1cc(F)ccc1F | -5% | 7.1µM* | nt | 43% | 27% | 18%
O=C1C=CC(=O)N1c1ccc(O)cc1 | 40µM* | 1µM* | 13µM* | ? | -2% | -5%
CCCCN1C(=O)C(O)=C(C(C)=O)C1c1ccc(OC)cc1OC (configuration not stated) | 50µM* | ? | -16% | 4% | 4% | 50µM*
COc1cccc(NC(=O)CSc2nc3c(oc4ccccc43)c(=O)[nH]2)c1 | -9% | 18%[59 µM] | 8% | 31% | -2% | 7%
SMILES | JMJD2A Tudor inh | G9a block | Sfp inh | HP1b chromo inh | L3MBTL1 inh | BAZ2B inh
CCOC(=O)c1[nH]c2ccccc2c1NC(=S)Nc1ccccc1 | -14% | 45µM* | ? | -7% | -5% | ?
O=C(Nc1nnc(Cc2ccccc2)s1)C1CCN(C(=O)c2cccs2)CC1 | -17% | nt | nt | 12% | nt | nt
O=C(NCC(c1ccco1)S(=O)(=O)c1cccs1)c1ccccc1 (configuration not stated) | -11% | 7%[59 µM] | nt | 25% | nt | -3%
Cc1sc2nc(SCC(=O)NCc3ccco3)n(Cc3ccccc3)c(=O)c2c1C | -15% | 50µM* | ? | 17% | nt | 17%
CC(C)(O)c1ccccc1CC[C@@H](SCC1(CC(=O)O)CC1)c1cccc(/C=C/c2ccc3ccc(Cl)cc3n2)c1 | 79µM* | nt | nt | -5% | nt | nt
Cc1cc(C)cc(NC(=O)CCCc2nc(-c3ccco3)no2)c1 | -13% | -30%[59 µM] | nt | 28% | nt | -6%
O=C(CSc1nnc(-c2cccnc2)n1Cc1ccco1)c1ccc(Br)cc1 | -22% | -15% | -5% | 28% | -13% | -7%
O=C(Nc1ccc(Br)cc1)c1cccc(S(=O)(=O)N2CCc3ccccc32)c1 | 4% | 9%[59 µM] | nt | 15% | nt | 2%
COc1ccc(C(C)=O)cc1COC(=O)CNC(=O)c1ccc(Cl)cc1 | -2% | 50µM* | 12% | 28% | -1% | -3%
COc1ccc(NC(=O)Nc2cc(C(=O)NCc3ccc(C)cc3)ccc2N2CCCC2)cc1 | -9% | 8%[12.7 µM] | nt | 33% | nt | -3%
Cc1cc2ccccn2c1C(=O)c1ccncc1 | -15% | -45% | 5% | 17% | -9% | 5%
COc1ccc(NC(=O)Cn2cc(C(=O)c3ccc(C)c(C)c3)c(=O)c3cc(OC)ccc32)cc1 | -10% | -33%[59 µM] | nt | 23% | nt | -6%
COc1ccccc1CNC(=O)C(=O)Nc1nccs1 | ? | ? | 13% | 13% | -2% | -16%
Cn1cnc([N+](=O)[O-])c1Sc1nc2ccccc2[nH]1 | -9% | -3% | ? | 15% | -7% | 25%
